Measured values: PubChem BioAssay (NCATS)
Inconclusive results are not listed. Entries that show only a call come without a potency. Values without a mark were called inactive. The source made the active and inactive calls. Unless noted, calls come from the whole dose curve; as a rule, active = well fitted curve in the direction sought with a large enough effect; inconclusive = small, poorly fitted or top-dose-only effect, or another doubt; inactive = no such curve, though single readings can be large; an effect the other way counts as inactive or inconclusive.

Columns and labels:
[1] = target: Voltage-gated inwardly rectifying potassium channel KCNH2 (Homo sapiens) (UniProt Q12809); test: qHTS Assay for Small Molecule Inhibitors of the Human hERG Channel Activity (AID 588834); conditions: U2OS BacMam hERG, FluxOR thallium flux fluorescence; series mostly up to 46.1 µM;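 note: lower thallium flux fluorescence means stronger hERG block; nearly all actives have a fitted effect of over 50% in size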; note: potency is the fitted concentration of half-maximal effect
Chain of Voltage-gated inwardly rectifying potassium channel KCNH2 (Homo sapiens) (Q12809 whole entry, looked up): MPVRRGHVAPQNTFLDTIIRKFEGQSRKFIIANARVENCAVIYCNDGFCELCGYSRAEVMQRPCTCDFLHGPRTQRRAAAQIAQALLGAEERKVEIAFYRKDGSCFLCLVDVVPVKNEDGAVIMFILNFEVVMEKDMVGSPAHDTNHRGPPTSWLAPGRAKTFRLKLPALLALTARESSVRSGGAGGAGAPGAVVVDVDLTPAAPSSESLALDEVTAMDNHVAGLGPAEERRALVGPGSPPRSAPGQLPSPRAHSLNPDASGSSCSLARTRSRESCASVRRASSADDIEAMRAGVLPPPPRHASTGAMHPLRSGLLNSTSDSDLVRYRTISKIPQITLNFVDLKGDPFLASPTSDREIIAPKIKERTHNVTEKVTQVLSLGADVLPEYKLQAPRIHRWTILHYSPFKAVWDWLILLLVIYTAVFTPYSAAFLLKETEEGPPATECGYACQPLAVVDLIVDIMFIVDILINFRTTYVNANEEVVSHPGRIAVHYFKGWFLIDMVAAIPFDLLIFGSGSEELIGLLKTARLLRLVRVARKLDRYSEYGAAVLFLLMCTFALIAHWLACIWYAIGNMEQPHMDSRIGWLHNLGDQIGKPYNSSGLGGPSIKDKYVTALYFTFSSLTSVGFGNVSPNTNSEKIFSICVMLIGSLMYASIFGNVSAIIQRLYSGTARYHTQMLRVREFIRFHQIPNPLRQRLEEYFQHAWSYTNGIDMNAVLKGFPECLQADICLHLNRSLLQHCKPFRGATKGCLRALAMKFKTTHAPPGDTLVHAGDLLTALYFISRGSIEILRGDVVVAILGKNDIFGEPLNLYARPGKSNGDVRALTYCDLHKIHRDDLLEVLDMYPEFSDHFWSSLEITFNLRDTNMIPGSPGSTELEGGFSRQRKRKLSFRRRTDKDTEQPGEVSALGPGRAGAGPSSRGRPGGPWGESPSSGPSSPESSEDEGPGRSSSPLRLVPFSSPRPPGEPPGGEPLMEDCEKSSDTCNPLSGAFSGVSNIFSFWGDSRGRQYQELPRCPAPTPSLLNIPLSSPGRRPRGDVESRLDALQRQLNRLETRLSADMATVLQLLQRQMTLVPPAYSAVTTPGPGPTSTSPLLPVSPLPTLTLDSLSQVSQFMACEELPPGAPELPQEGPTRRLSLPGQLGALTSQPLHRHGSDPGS
How it was run: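 In hERG-transduced U2OS cells, dye-loaded for 1 hr at room temperature in dark, test compounds incubated 10 min at 37 °C before thallium stimulation. AC50 values derived by Hill modelling of concentration-response.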

[2] = target: Luciferin 4-monooxygenase (Photinus pyralis) (UniProt P08659); test: Biochemical firefly luciferase enzyme assay for NPC (AID 624030);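 note: purified P. pyralis luciferase at 10 nM with luciferin and ATP substrate; nearly all actives have a fitted effect of over 70% in size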; conditions: purified P. pyralis luciferase, luminescence, 5 min; series mostly up to 58.6 µM
Chain of Luciferin 4-monooxygenase (Photinus pyralis) (P08659 whole entry, looked up): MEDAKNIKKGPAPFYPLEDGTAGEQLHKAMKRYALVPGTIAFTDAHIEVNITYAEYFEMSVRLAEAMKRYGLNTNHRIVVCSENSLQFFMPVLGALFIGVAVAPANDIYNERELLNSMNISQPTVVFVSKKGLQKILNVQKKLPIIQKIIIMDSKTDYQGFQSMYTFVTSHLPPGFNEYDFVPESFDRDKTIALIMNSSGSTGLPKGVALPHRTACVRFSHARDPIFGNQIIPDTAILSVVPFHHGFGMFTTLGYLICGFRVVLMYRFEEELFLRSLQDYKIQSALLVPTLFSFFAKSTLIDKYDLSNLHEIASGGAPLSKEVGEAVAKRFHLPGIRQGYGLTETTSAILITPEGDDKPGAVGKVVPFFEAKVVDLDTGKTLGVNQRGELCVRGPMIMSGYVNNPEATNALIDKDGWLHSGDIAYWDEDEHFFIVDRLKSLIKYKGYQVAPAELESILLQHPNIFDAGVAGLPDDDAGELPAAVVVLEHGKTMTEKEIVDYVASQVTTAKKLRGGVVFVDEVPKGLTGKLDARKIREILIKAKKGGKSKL
How it was run: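 Purified P. pyralis luciferase at 10 nM in 50 mM Tris Acetate (final), luminescence read within 5 minutes of enzyme addition to compounds. Activity normalised to PTC124 versus DMSO; concentration-response curves classed by r2, magnitude and activity.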

[3] = S16 Schwann cell viability assay (CellTiter-Glo assay) (AID 624031); conditions: S16 rat Schwann cells viability, 24 h; series mostly up to 57.5 µM;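 note: native untransfected S16 rat Schwann cells; nearly all actives have a fitted effect of over 70% in size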
How it was run: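 Counter-screen for cytotoxicity: parental S16 rat Schwann cells lacking the PMP22 reporters, treated 24 h with compound, viability from cellular ATP by CellTiter-Glo luminescence, normalized to DMSO (0%) and no-cell wells.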

[4] = S16 Schwann cell PMP22 intronic element firefly luciferase assay (AID 624032); conditions: S16 rat Schwann cells, PMP22 element FLuc, 24 h; series mostly up to 57.5 µM; note: nearly all actives have a fitted effect of over 30% in size
How it was run: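 Rat S16 Schwann cells stably carrying firefly luciferase driven by a PMP22 intronic element, in 10% FBS, treated 24 h at 37 C. ONE-Glo luminescence normalized to PTC124 control and DMSO (0%); curves classed by r2, magnitude and activity.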

[5] = S16 Schwann cell PMP22 intronic element beta-lactamase assay (AID 624044; calls by dose curve; note: nearly all actives have a fitted effect of over 15% in size); conditions: S16 rat Schwann cells, PMP22 element beta-lactamase FRET, 24 h; ratio activity, negative = inhibition: at 38.3 µM (top of the series) unless noted
How it was run: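 Beta-lactamase reporter under a PMP22 intronic regulatory element in stable S16 rat Schwann cells; 24 h compound exposure. 460 nm blue signal normalized between DMSO (0%) and potassium clavulanate, with 535 nm FRET tracking viability; curves classed by r2 and response.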

SMILES	Potency [1]	Potency [2]	Potency [3]	Potency [4]	ratio activity, negative = inhibition [5] [%]
FC(F)(F)COCC(F)(F)F	inactive	inactive	inactive	inactive	-0.887
O=C(O)CC/C=C\CC[C@@H]1[C@@H](N2CCCCC2)[C@@H](O)C[C@@H]1OCc1ccc(-c2ccccc2)cc1	0.501 µM (active)	inactive	inactive	inactive	-1.41
Nc1ncnc2c1ncn2CCOCP(=O)(O)O	inactive	inactive	inactive	inactive	0.57
FC(F)(F)C(F)(F)C(F)(F)C(F)(F)C(F)(F)C(F)(F)F	inactive	inactive	inactive	inactive	0.234
CNC(=O)OCc1cccc(COC(=O)NC)n1	inactive	inactive	inactive	inactive	-18.3
N=C(N)n1cccn1	inactive	inactive	inactive	inactive	-0.887
CC(C)c1nc(N(C)S(C)(=O)=O)nc(-c2ccc(F)cc2)c1/C=C/C(O)CC(O)CC(=O)O (stereo not given)	14.1 µM (active)	inactive	inactive	inactive	3.3
CS(=O)(=O)OCC(O)C(O)COS(C)(=O)=O (stereo not given)	inactive	inactive	inactive	inactive	2.66
C=CCOc1ccc(CC(=O)O)cc1Cl	inactive	inactive	inactive	inactive	-6.65
OC/C=C/c1ccccc1	inactive	inactive	inactive	inactive	-1.9
CS(=O)(=O)c1ccc([C@@H](O)[C@@H](COC(=O)CN)NC(=O)C(Cl)Cl)cc1	inactive	inactive	inactive	inactive	3.99
